Experimental data reported in PubChem BioAssay (NCI).
This is part of a sample that, as a whole, favours compounds with a hit. Of some 79,000 tested, about 15% had one in any assay. Active and inactive are the calls of the source. Rule as the data show it: active = growth inhibition above about 70%; inactive = the rest. Where a SMILES comes first, the peptide text is derived from it. [ ]: non-standard residue; d: D form. ξ: configuration not given here. ξA = CC(N)C(=O)O

Key:
[1] = NCI Yeast Anticancer Drug Screen. Data for the rad50 strain (AID 155);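 also: 0% = growth of vehicle-only cultures of the same strain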; settings: S. cerevisiae rad50 strain growth inhibition; at 50.0 µM; stronger effect = higher value
Outline: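 Inhibition values express reduced yeast growth in compound-treated cultures relative to vehicle-treated controls.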

[2] = NCI Yeast Anticancer Drug Screen. Data for the mec2-1 strain (AID 157); settings: S. cerevisiae mec2-1 strain, at 50.0 µM, stronger effect = higher value
Outline: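 Readout is yeast growth inhibition, normalised to vehicle-treated controls, in the mec2-1 strain exposed to compound.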

[3] = NCI Yeast Anticancer Drug Screen. Data for the cln2 rad14 strain (AID 165);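 also: 0% = growth equal to vehicle treated cultures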; settings: S. cerevisiae cln2 rad14 strain, at 50.0 µM, stronger effect = higher value
Outline: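 Relative to vehicle controls, growth inhibition of compound-treated cln2 rad14 yeast was recorded.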

[4] = NCI Yeast Anticancer Drug Screen. Data for the bub3 strain (AID 167); settings: S. cerevisiae bub3 mutant strain, at 50.0 µM, stronger effect = higher value
Outline: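 Steps: expose the mutant yeast strain to compound; grow alongside vehicle-treated cultures; measure growth; express inhibition against the vehicle cultures.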

[5] = NCI Yeast Anticancer Drug Screen. Data for the mlh1 rad18 strain (AID 175); settings: S. cerevisiae mlh1 rad18 strain growth inhibition; at 50.0 µM; stronger effect = higher value
Outline: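 Test agents were incubated with a yeast strain of defined genotype (DNA damage repair defect). Inhibition of growth was derived by comparison with vehicle-exposed cultures.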

Measured: growth inhibition

Cn1c(=O)c2c(ncn2CCSCC2=NS(=O)(=O)c3cc(S(N)(=O)=O)c(C(F)(F)F)cc3N2)n(C)c1=O
inactive: [1] 2.8% | [2] 1.75% | [3] -35.6% | [4] 14.1% | [5] 4.95%

NNC(=O)C1CC1
inactive: [1] 0.5% | [2] -25.9% | [3] 2.8% | [4] -14.1% | [5] -4.55%

CNC(=S)NNC1=NCCCCN1
inactive: [1] -41.2% | [2] -20% | [3] 3.9% | [4] 2.1% | [5] -16.1%

O=c1ccnc2c1ccc1[nH]cccc12
inactive: [1] 1.35% | [2] 6.25% | [3] 1% | [4] 8.6% | [5] 13.3%

O=NC(C[N+](=O)[O-])c1ccccc1 (stereo not given)
inactive: [1] 4.6% | [2] -21.9% | [3] -40.7% | [4] 6.55% | [5] -24.4%

CCOC(=O)c1cn(CC)c2cc3c(cc2c1=O)SCS3
inactive: [1] -37.3% | [2] -18.9% | [3] 29.9% | [4] 19.4% | [5] 41%

CC1=Nc2c(C)noc2CC(c2ccccc2O)C1 (stereo not given)
inactive: [1] -1.5% | [2] -2.6% | [3] 27.2% | [4] -15.8% | [5] -5.35%

CC1CC(NC(=O)/C=C/C(=O)O)CC(C)(C)C1 (stereo not given)
inactive: [1] -2.85% | [2] 1.05% | [3] -2.95% | [4] 33.9% | [5] -0.2%

COc1cc(C2C(C(=O)O)=C(COC(C)=O)Oc3cc4c(cc32)OCO4)cc(OC)c1OC (stereo not given)
inactive: [1] -9.9% | [2] -15.4% | [3] -19.2% | [4] -4.1% | [5] -8.6%

CCC1CN2N=Cc3ccccc3C2=N1 (stereo not given)
inactive: [1] -13.7% | [2] 5.35% | [3] -43.5% | [4] -22.7% | [5] -15.8%

Cc1ccc2c(c1)[nH]c(=S)n2C=C(C#N)C#N
inactive: [1] -23.6% | [2] -42.4% | [3] 0.75% | [4] -0.55% | [5] -5.15%

S=C(CC(=S)N1CCOCC1)N1CCOCC1
inactive: [1] -15.1% | [2] -1.5% | [3] -14.7% | [4] -11.7% | [5] -1.75%

Clc1ccc2c(NCCCCN=Cc3ccccc3)ccnc2c1
inactive: [1] -9.55% | [2] -27.2% | [3] -10.4% | [4] 15.3% | [5] -12.7%

Cc1c2oc3c(C)ccc(C(=O)NCCc4ccco4)c3nc-2c(C(=O)NCCc2ccco2)c(N)c1=O
inactive: [1] 39.5% | [2] 7.85% | [3] 15.7% | [4] 0.75% | [5] 44.4%

O=C(Nc1ccccc1SC(/C=C/NNC1=NC(c2ccccc2)C(c2ccccc2)=NN1)c1ccccc1)c1ccc(Cl)cc1Cl (stereo not given)
inactive: [1] -35% | [2] -7.7% | [3] 24.8% | [4] 0.15% | [5] -13.4%

CSC1=Nc2ccccc2N(C)c2c1c(-c1ccccc1)nn2C
inactive: [1] 34.8% | [2] 32.1% | [3] 28.6% | [4] 43% | [5] 21.6%

COc1ccc(N2C(=O)C3CC(c4ccc(Br)cc4)c4c([nH]c5ccccc45)C3C2=O)cc1 (stereo not given)
inactive: [1] 1.7% | [2] -14.4% | [3] -51.8% | [4] 2.9% | [5] -4.95%

COC1OC(C)CC(O)C1O (stereo not given)
inactive: [1] 5.3% | [2] -7.05% | [3] -57.6% | [4] 2.7% | [5] -37.8%

[O-][n+]1cc(N=Nc2ccc(Cl)cc2)nn1-c1ccc(Cl)cc1
inactive: [1] -11.6% | [2] -33.8% | [3] 9.85% | [4] -1.1% | [5] -14.3%

CC(=O)OC1C(COS(=O)(=O)c2ccc(C)cc2)OCOC(COS(=O)(=O)c2ccc(C)cc2)C1OC(C)=O (stereo not given)
inactive: [1] 0.2% | [2] 4.4% | [3] -26.2% | [4] -0.7% | [5] 18.4%

CC(=O)OC[C@@]12CC[C@H]3C(C)(C)CCC[C@]3(C)[C@H]1C[C@@H](C1=CC(=O)O[C@H]1O)O2
active: [1] 86.6% | [2] 91.8% | [3] 91.5% | [4] 89.4% | [5] 90%

CC1=CCC(CC=O)C1(C)C (stereo not given)
inactive: [1] 9.95% | [2] -1.95% | [3] -43.4% | [4] -6.65% | [5] -3.45%

COc1cc2c(c(OC)c1OC)-c1ccc(OC)c(=O)cc1[C@@H](NC(=O)c1ccccc1)CC2
inactive: [1] 11.7% | [2] 7.15% | [3] -0.05% | [4] 14.2% | [5] 18.9%

C=CCNC(=S)N/C=C(\C#N)c1nc2ccccc2s1
inactive: [1] 0.3% | [2] -6.3% | [3] 32.4% | [4] -4.35% | [5] 31.3%

CCCC1(C(=O)O)NC(=O)NC1=O (stereo not given)
inactive: [1] -4.7% | [2] -11.3% | [3] -12.6% | [4] -1.1% | [5] -8.1%

COC(=O)c1cc(-c2ccc(F)cc2)[nH]c(=O)c1C#N
inactive: [1] 6.3% | [2] -10.4% | [3] 13.4% | [4] -25.8% | [5] 16.6%

COc1cc(CNc2ccc3nc4n(c(=O)c3c2)CCCCC4)cc(OC)c1OC
inactive: [1] -9.7% | [2] 13.4% | [3] -19.2% | [4] -15.9% | [5] -21.2%

O=C1OC(Oc2ccccc2OC2OC(=O)c3ccccc32)c2ccccc21 (stereo not given)
inactive: [1] -6.9% | [2] 3.7% | [3] 5.95% | [4] -5.05% | [5] 9.85%

CC1=N/C(=C\c2ccc(N)cc2)C(=O)N1Nc1nnc(NN2C(=O)/C(=C/c3ccc(N)cc3)N=C2C)c2ccccc12
inactive: [1] -11.7% | [2] -13.3% | [3] 7.35% | [4] -30.4% | [5] -2.35%

CC(NC(=O)CNC(=O)CNC(=O)CNC(=O)CN)C(=O)O (stereo not given) (H-GGGG[ξA]-OH)
inactive: [1] -26.9% | [2] -30.9% | [3] -10.6% | [4] -14.5% | [5] -31.6%

CC(=O)OCC1OC(n2c(C)cc(C)c(C#N)c2=S)C(OC(C)=O)C(OC(C)=O)C1OC(C)=O (stereo not given)
inactive: [1] 21.2% | [2] 16.6% | [3] -14.9% | [4] -6.05% | [5] 32.4%

NNc1ccc([N+](=O)[O-])c2[nH][nH]c(=O)c12
inactive: [1] 8% | [2] 6.5% | [3] 11.2% | [4] 31.9% | [5] 11.4%

COC(CNCCO)c1ccccc1 (stereo not given)
inactive: [1] 3.1% | [2] -17.6% | [3] -89.2% | [4] -6.15% | [5] -5.45%

CC(=O)/C=C(\O)c1c(C)[nH]c2ccccc12
inactive: [1] -16% | [2] 9% | [3] -41.4% | [4] -11.9% | [5] -5.95%

COC12CC3C4CCC5CC(O)CCC5(C)C4CCC3(C)C1C(C)C1(CCC(C)CO1)O2 (stereo not given)
inactive: [1] 33.6% | [2] 8.7% | [3] 19.8% | [4] 1.05% | [5] -0.4%

Cc1cccc(I)c1
inactive: [1] -21.4% | [2] -24.4% | [3] -2.1% | [4] -2.55% | [5] 17.2%

CCCCC(=CC(C)(C)C)CCCC
inactive: [1] 22.9% | [2] -2.4% | [3] 7.95% | [4] 20.6% | [5] 14.5%

CN(C)CC1CCCCCCCCCC(CN(C)C)C1=O (stereo not given)
inactive: [1] -26.4% | [2] 19.9% | [3] -1.6% | [4] -21.4% | [5] 66.7%

Cc1nc(N)sc1C(=O)/C=C/c1ccc([N+](=O)[O-])cc1
inactive: [1] 16.2% | [2] -2.6% | [3] 20.8% | [4] 15.1% | [5] 9.45%

CC(=O)NCCC1CN(C(=O)/C=C/I)c2ccccc21 (stereo not given)
inactive: [1] -8.4% | [2] 30.4% | [3] 37.7% | [4] 24.6% | [5] -17.4%
